For part of these data: Measured potencies and affinities stand elsewhere. Active and inactive are the calls of the source.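 Rule for the calls, unless noted: active = fitted half-maximal concentration within the tested dose range, moderate curve steepness, a statistically real signal drop, and little compound fluorescence or tag-binding interference; inactive = the rest.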

In assay [1] the target is Cell division control protein 42 homolog (Homo sapiens) (UniProt P60953). Nature of the assay: activated mutant Cdc42 GTP-binding inhibitors, dose response, biochemical, multiplex bead flow cytometry, Bodipy-FL-GTP (AID 1333). (In general: In flow cytometry, cells or beads pass a laser one at a time.)
Cell division control protein 42 homolog (Homo sapiens), sequence (P60953 whole entry, looked up): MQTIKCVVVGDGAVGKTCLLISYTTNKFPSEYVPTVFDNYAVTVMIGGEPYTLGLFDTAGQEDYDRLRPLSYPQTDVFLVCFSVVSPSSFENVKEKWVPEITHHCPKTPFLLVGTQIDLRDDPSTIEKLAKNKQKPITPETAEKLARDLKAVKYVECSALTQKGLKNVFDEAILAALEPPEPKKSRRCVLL
Assay [2] has the same target. Kind of assay: wildtype Cdc42 GTP-binding inhibitors, dose response, biochemical, multiplex bead flow cytometry, Bodipy-FL-GTP (AID 1334;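 active = fitted half-maximal concentration within the tested range, moderate curve steepness, significant signal drop, and little compound fluorescence or bead-linkage interference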). Conditions: bead-based flow cytometry, Bodipy-FL-GTP binding to GST-Cdc42; at 100 µM (top of the series) unless noted.
Assay [3] deals with GTPase HRas (Homo sapiens) (UniProt P01112). Nature of the assay: inhibitors of GTP binding to wildtype Ras, dose response, biochemical, multiplex bead flow cytometry (AID 1335;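 active = fitted half-maximal concentration within 10 nM to 100 µM, steepness 0.5 to 2, significant signal drop, low assay interference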). Particulars: bead-based flow cytometry, Bodipy-GTP binding to GST-Ras; at 100 µM (top of the series) unless noted.
GTPase HRas (Homo sapiens), sequence (P01112 whole entry, looked up): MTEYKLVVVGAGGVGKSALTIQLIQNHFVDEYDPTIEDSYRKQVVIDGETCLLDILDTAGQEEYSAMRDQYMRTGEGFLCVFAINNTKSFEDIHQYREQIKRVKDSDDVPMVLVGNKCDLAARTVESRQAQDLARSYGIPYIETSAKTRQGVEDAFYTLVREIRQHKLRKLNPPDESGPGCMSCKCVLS
In assay [4] the test system is Ras-related protein Rab-7a (dog), GTP binding. Kind of assay: Rab7 GTP binding inhibitors, potency, dose response, biochemical, wildtype, multiplex bead flow cytometry (AID 1336; call rule not given here).
Assay [5] addresses Ras-related C3 botulinum toxin substrate 1 (Homo sapiens) (UniProt P63000). Kind of assay: wildtype Rac1 GTP binding inhibitors, dose response, biochemical, multiplex bead flow cytometry (AID 1340;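 active = dose curve with midpoint inside tested range, moderate steepness, plateau gap beyond fit error, low compound glow and bead-link interference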). Conditions: GST-Rac1 beads, Bodipy-FL-GTP binding; at 100 µM (top of the series) unless noted.
The target of assay [6] is GTPase HRas (Homo sapiens) (UniProt P01112). Nature of the assay: activated Ras mutant GTP binding inhibitors, dose response, biochemical, multiplex bead flow cytometry (AID 1341;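 active = dose-response curve with midpoint inside the tested range, moderate steepness, significant amplitude and little compound fluorescence or bead-attachment interference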;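 note: GST-tagged constitutively activated Ras mutant immobilized on beads and multiplexed with other GTPases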).

With `O=C1c2oc3ccc(Br)cc3c(=O)c2C(c2cccc(F)c2)N1CCO` (stereo not given), the call in assay [1], in assay [4] and in assay [6] was inactive. In assay [2], this molecule showed a fluorescence, percent of control (lower = inhibition) of 36.4%. In assay [3], the GTP binding, percent of control was 81.2%. Further, the GTP binding signal, raw median fluorescence (lower = inhibition) (MCF (arbitrary fluorescence units)) in assay [5] was determined as 276.

On to `CN1CCN(S(=O)(=O)c2cccc(C(=O)Nc3sc4c(c3C(N)=O)CCCC4)c2)CC1`, for which the outcome in assay [1], in assay [4] and in assay [6] was inactive. For the same molecule, the fluorescence, percent of control (lower = inhibition) in assay [2] is 43.6%. Moreover, in assay [3], the GTP binding, percent of control turned out to be 57.3%. In assay [5], this molecule had a GTP binding signal, raw median fluorescence (lower = inhibition) (MCF (arbitrary fluorescence units)) of 150.

As to `COc1ccc(C(=O)C2CCCN(C(=O)c3cc4nc(C)cc(C)n4n3)C2)cc1F` (stereo not given), the result in assay [1], in assay [4] and in assay [6] was inactive. The fluorescence, percent of control (lower = inhibition) in assay [2] stood at 41.4%. In addition, the GTP binding, percent of control in assay [3] was determined as 95.1%. The GTP binding signal, raw median fluorescence (lower = inhibition) (MCF (arbitrary fluorescence units)) in assay [5] came to 274.

As for `CN(C)c1ccc([C@@H]2[C@@H]([N+](=O)[O-])[C@H]3C=Cc4ccccc4N3[C@H]2C(=O)c2ccc(Cl)cc2)cc1`, the call in assay [1], in assay [4] and in assay [6] was inactive. The fluorescence, percent of control (lower = inhibition) in assay [2] came out at 46.5%. In assay [3], this molecule registered a GTP binding, percent of control of 60.6%. Further, the GTP binding signal, raw median fluorescence (lower = inhibition) (MCF (arbitrary fluorescence units)) in assay [5] stood at 169.

Regarding `O=C(NC1CCCCC1)c1noc2c1CCCCC2`, the outcome in assay [1], in assay [4] and in assay [6] was inactive. In addition, in assay [2], the fluorescence, percent of control (lower = inhibition) came out at 34.3%. This molecule returned a GTP binding, percent of control in assay [3] of 80.9%. In assay [5], the GTP binding signal, raw median fluorescence (lower = inhibition) (MCF (arbitrary fluorescence units)) stood at 252.

Consider `COc1ccc(C(=O)O)c(OCc2ccccc2Br)c1`, for which the result in assay [1], in assay [4] and in assay [6] was inactive. This molecule registered a fluorescence, percent of control (lower = inhibition) in assay [2] of 59.6%. In assay [3], this molecule displayed a GTP binding, percent of control of 171%. The molecule also displayed a GTP binding signal, raw median fluorescence (lower = inhibition) (MCF (arbitrary fluorescence units)) in assay [5] of 56.1.

Consider `Nc1nonc1-c1nc2ccccc2n1CC(=O)N/N=C/c1ccc(-c2ccccc2C(=O)O)o1`, for which the molecule was called inactive in assay [1], in assay [4] and in assay [6]. The fluorescence, percent of control (lower = inhibition) in assay [2] turned out to be 30.6%. Besides, the GTP binding, percent of control in assay [3] was 68.4%. The GTP binding signal, raw median fluorescence (lower = inhibition) (MCF (arbitrary fluorescence units)) in assay [5] came out at 133.

For `COCCn1c(N)c(C(=O)Nc2sc3c(c2C(=O)OC)CCCC3)c2nc3ccccc3nc21`, the result in assay [1], in assay [4] and in assay [6] was inactive. Also, the fluorescence, percent of control (lower = inhibition) in assay [2] amounted to 52%. The GTP binding, percent of control in assay [3] was 108%. In assay [5], this molecule gave a GTP binding signal, raw median fluorescence (lower = inhibition) (MCF (arbitrary fluorescence units)) of 120.

On to `CC1Cc2ccccc2N1S(=O)(=O)c1cccc(C(=O)NCCCO)c1` (stereo not given), for which the call in assay [1], in assay [4] and in assay [6] was inactive. The fluorescence, percent of control (lower = inhibition) in assay [2] is 38.5%. The GTP binding, percent of control in assay [3] is 85.5%. This molecule registered a GTP binding signal, raw median fluorescence (lower = inhibition) (MCF (arbitrary fluorescence units)) in assay [5] of 323.

Regarding `Cc1cc(N/N=C/c2ccc(O)cc2O)nc(-n2nc(C)cc2C)n1`, the result in assay [1], in assay [4] and in assay [6] was inactive. Moreover, in assay [2], the fluorescence, percent of control (lower = inhibition) was found to be 41%. In assay [3], this molecule registered a GTP binding, percent of control of 53.3%. In assay [5], this molecule came in with a GTP binding signal, raw median fluorescence (lower = inhibition) (MCF (arbitrary fluorescence units)) of 141.

As to `CCCOc1ccc(C(CC(=O)O)NC(=O)c2sc3ccccc3c2Cl)cc1` (stereo not given), the call in assay [1], in assay [4] and in assay [6] was inactive. The fluorescence, percent of control (lower = inhibition) in assay [2] came to 28.6%. In assay [3], this molecule yielded a GTP binding, percent of control of 78.9%. Further, the GTP binding signal, raw median fluorescence (lower = inhibition) (MCF (arbitrary fluorescence units)) in assay [5] was 258.

Consider `COc1ccc(/C=C2\N=C(SC)SC2=O)cc1OC`, for which the molecule was called inactive in assay [1], in assay [4] and in assay [6]. The fluorescence, percent of control (lower = inhibition) in assay [2] turned out to be 86.4%. The molecule also registered a GTP binding, percent of control in assay [3] of 150%. The GTP binding signal, raw median fluorescence (lower = inhibition) (MCF (arbitrary fluorescence units)) in assay [5] was found to be 186.

As to `COc1ccccc1OCCn1cc(C(=O)O)c2cccc(Cl)c21`, the result in assay [1], in assay [4] and in assay [6] was inactive. Besides, the fluorescence, percent of control (lower = inhibition) in assay [2] was 53.4%. Moreover, the GTP binding, percent of control in assay [3] is 199%. The molecule also registered a GTP binding signal, raw median fluorescence (lower = inhibition) (MCF (arbitrary fluorescence units)) in assay [5] of 56.2.

Turning to `Cc1nnc(SCCN2CCOCC2)c2nn(-c3ccccc3F)c(C)c12`, the molecule was called inactive in assay [1], in assay [4] and in assay [6]. In assay [2], this molecule displayed a fluorescence, percent of control (lower = inhibition) of 48.5%. Also, in assay [3], the GTP binding, percent of control amounted to 61.1%. Further, in assay [5], the GTP binding signal, raw median fluorescence (lower = inhibition) (MCF (arbitrary fluorescence units)) was 196.

Take `C/C(=N\Nc1cc(C)nc(-c2ccccc2)n1)c1cccc([N+](=O)[O-])c1`: the molecule was called inactive in assay [1], in assay [4] and in assay [6]. The molecule further registered a fluorescence, percent of control (lower = inhibition) in assay [2] of 33.6%. The molecule further registered a GTP binding, percent of control in assay [3] of 77.8%. For the same molecule, the GTP binding signal, raw median fluorescence (lower = inhibition) (MCF (arbitrary fluorescence units)) in assay [5] was 193.

Source of the values: PubChem BioAssay.
